# Measurements taken from the supplement of paper PMC8728848.
# About 410 targets per protein were measured; listed, in parts, are those with the strongest signals and a random draw of the rest.
# B1: SGC, Q9M345 (protein)
# chain: QNLNFTYNGFHPPLTDISLQGLATVTPNGLLKLTNTSVQKTGHAFCTERIRFKDSQNGNVSSFSTTFVFAIHSQIPTLSGHGIAFVVAPTLGLPFALPSQYIGLFNISNNGNDTNHIFAVEFDTIQSSEFGDPNDNHVGIDLNGLRSANYSTAGYRDDHDKFQNLSLISRKRIQVWIDYDNRSHRIDVTVAPFDSDKPRKPLVSYVRDLSSILLEDMYVGFSSATGSVLSEHFLVGWSFRLNGEAPMLSLSKLPKLPRFEPRRIS
# What was measured:
# Experiment in all cases: glycan array binding signal (z-score within array); higher = stronger binding
# Conditions in all cases: glycan notation: IUPAC condensed, linker removed
# Fuc(a1-2)Gal = biological target: Fuc(a1-2)Gal
# Procedure, shortened: (§1)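 Glycan array binding is given as a within-array Z-score, which can be read as non-binding when negative. The arrays, 3228 of them, came from the Consortium for Functional Glycomics database and were retained only where the protein sequence was available. Z-scores were averaged across arrays of the same protein sequence at different concentrations or buffers and across linkers.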
# [1] = biological target: Fuc(a1-2)Gal(b1-3)GlcNAc(b1-2)Man(a1-3)[Fuc(a1-2)Gal(b1-3)GlcNAc(b1-2)Man(a1-6)]Man(b1-4)GlcNAc(b1-4)GlcNAc
# Procedure, shortened: as §1
# [2] = biological target: Fuc(a1-2)Gal(b1-3)[Fuc(a1-4)]GlcNAc(b1-2)Man(a1-3)[Fuc(a1-2)Gal(b1-3)[Fuc(a1-4)]GlcNAc(b1-2)Man(a1-6)]Man(b1-4)GlcNAc(b1-4)[Fuc(a1-6)]GlcNAc(b1-4)[Fuc(a1-6)]GlcNAc
# Procedure, shortened: as §1
# [3] = biological target: Fuc(a1-2)Gal(b1-4)[Fuc(a1-3)]GlcNAc(b1-2)[Fuc(a1-2)Gal(b1-4)[Fuc(a1-3)]GlcNAc(b1-4)]Man(a1-3)[Fuc(a1-2)Gal(b1-4)[Fuc(a1-3)]GlcNAc(b1-2)Man(a1-6)]Man(b1-4)GlcNAc(b1-4)GlcNAc
# Procedure, shortened: as §1
# [4] = biological target: Fuc(a1-2)Gal(b1-4)[Fuc(a1-3)]GlcNAc(b1-3)Gal(b1-4)[Fuc(a1-3)]GlcNAc(b1-3)Gal(b1-4)[Fuc(a1-3)]GlcNAc
# Procedure, shortened: as §1
# Fuc(a1-2)Gal6S(b1-4)Glc = biological target: Fuc(a1-2)Gal6S(b1-4)Glc
# Procedure, shortened: as §1
# [5] = biological target: Fuc(a1-2)[Gal(a1-3)]Gal(b1-3)GlcNAc(b1-2)Man(a1-3)[Fuc(a1-2)[Gal(a1-3)]Gal(b1-3)GlcNAc(b1-2)Man(a1-6)]Man(b1-4)GlcNAc(b1-4)[Fuc(a1-6)]GlcNAc
# Procedure, shortened: as §1
# [6] = biological target: Fuc(a1-2)[Gal(a1-3)]Gal(b1-4)GlcNAc
# Procedure, shortened: as §1
# [7] = biological target: Fuc(a1-2)[Gal(a1-3)]Gal(b1-4)GlcNAc(b1-2)Man
# Procedure, shortened: as §1
# [8] = biological target: Fuc(a1-2)[GalNAc(a1-3)]Gal(b1-4)GlcNAc(b1-2)Man
# Procedure, shortened: as §1
# [9] = biological target: Fuc(a1-2)[GalNAc(a1-3)]Gal(b1-4)GlcNAc(b1-3)GalNAc
# Procedure, shortened: as §1
# [10] = biological target: Fuc(a1-3)[Gal(b1-4)]GlcNAc(b1-6)[Gal(b1-3)GlcNAc(b1-3)]Gal(b1-4)Glc
# Procedure, shortened: as §1
# [11] = biological target: Fuc(a1-3)[Gal3S(b1-4)]GlcNAc
# Procedure, shortened: as §1
# Gal(a1-4)Gal(b1-4)Glc = biological target: Gal(a1-4)Gal(b1-4)Glc
# Procedure, shortened: as §1
# Gal(b1-3)GlcNAc = biological target: Gal(b1-3)GlcNAc
# Procedure, shortened: as §1
# [12] = biological target: Gal(b1-3)GlcNAc(a1-6)Gal(b1-4)GlcNAc
# Procedure, shortened: as §1
# [13] = biological target: Gal(b1-3)GlcNAc(b1-2)Man(a1-3)[Gal(b1-3)GlcNAc(b1-2)Man(a1-6)]Man(b1-4)GlcNAc(b1-4)GlcNAc
# Procedure, shortened: as §1
# [14] = biological target: Gal(b1-3)GlcNAc(b1-2)Man(a1-3)[Gal(b1-3)GlcNAc(b1-2)Man(a1-6)]Man(b1-4)GlcNAc(b1-4)[Fuc(a1-6)]GlcNAc
# Procedure, shortened: as §1
# [15] = biological target: Gal(b1-3)GlcNAc(b1-3)Gal(b1-3)GlcNAc
# Procedure, shortened: as §1
# [16] = biological target: Gal(b1-3)GlcNAc(b1-3)Gal(b1-4)GlcNAc
# Procedure, shortened: as §1
# [17] = biological target: Gal(b1-3)GlcNAc(b1-3)Gal(b1-4)GlcNAc(b1-2)[Gal(b1-3)GlcNAc(b1-3)Gal(b1-4)GlcNAc(b1-6)]Man(a1-6)[Gal(b1-3)GlcNAc(b1-3)Gal(b1-4)GlcNAc(b1-2)Man(a1-3)]Man(b1-4)GlcNAc(b1-4)[Fuc(a1-6)]GlcNAc
# Procedure, shortened: as §1
# [18] = biological target: Gal(b1-3)GlcNAc(b1-3)Gal(b1-4)GlcNAc(b1-3)Gal(b1-4)GlcNAc(b1-2)[Gal(b1-3)GlcNAc(b1-3)Gal(b1-4)GlcNAc(b1-3)Gal(b1-4)GlcNAc(b1-6)]Man(a1-6)[Gal(b1-3)GlcNAc(b1-3)Gal(b1-4)GlcNAc(b1-3)Gal(b1-4)GlcNAc(b1-2)Man(a1-3)]Man(b1-4)GlcNAc(b1-4)[Fuc(a1-6)]GlcNAc
# Procedure, shortened: as §1
# [19] = biological target: Gal(b1-3)[Fuc(a1-4)]GlcNAc(b1-3)Gal(b1-4)[Fuc(a1-3)]GlcNAc
# Procedure, shortened: as §1
# [20] = biological target: Gal(b1-3)[Neu5Ac(b2-6)]GalNAc
# Procedure, shortened: as §1
# [21] = biological target: Gal(b1-4)GlcNAc(b1-3)Gal(b1-4)GlcNAc
# Procedure, shortened: as §1
# [22] = biological target: Gal(b1-4)GlcNAc(b1-3)Gal(b1-4)GlcNAc(b1-2)Man(a1-3)[Gal(b1-4)GlcNAc(b1-3)Gal(b1-4)GlcNAc(b1-2)Man(a1-6)]Man(b1-4)GlcNAc(b1-4)[Fuc(a1-6)]GlcNAc
# Procedure, shortened: as §1
# [23] = biological target: Gal(b1-4)GlcNAc(b1-3)Gal(b1-4)GlcNAc(b1-3)Gal(b1-4)GlcNAc(b1-3)Gal(b1-4)GlcNAc(b1-2)Man(a1-3)[Gal(b1-4)GlcNAc(b1-3)Gal(b1-4)GlcNAc(b1-3)Gal(b1-4)GlcNAc(b1-3)Gal(b1-4)GlcNAc(b1-2)Man(a1-6)]Man(b1-4)GlcNAc(b1-4)GlcNAc
# Procedure, shortened: as §1
# [24] = biological target: Gal(b1-4)GlcNAc(b1-3)Gal(b1-4)GlcNAc(b1-3)Gal(b1-4)GlcNAc(b1-3)Gal(b1-4)GlcNAc(b1-2)Man(a1-3)[Gal(b1-4)GlcNAc(b1-3)Gal(b1-4)GlcNAc(b1-3)Gal(b1-4)GlcNAc(b1-3)Gal(b1-4)GlcNAc(b1-2)Man(a1-6)]Man(b1-4)GlcNAc(b1-4)[Fuc(a1-6)]GlcNAc
# Procedure, shortened: as §1
# [25] = biological target: Gal(b1-4)GlcNAc(b1-3)Gal(b1-4)GlcNAc(b1-3)Gal(b1-4)GlcNAc(b1-3)Gal(b1-4)GlcNAc(b1-2)[Gal(b1-4)GlcNAc(b1-3)Gal(b1-4)GlcNAc(b1-3)Gal(b1-4)GlcNAc(b1-3)Gal(b1-4)GlcNAc(b1-6)]Man(a1-6)[Gal(b1-4)GlcNAc(b1-3)Gal(b1-4)GlcNAc(b1-3)Gal(b1-4)GlcNAc(b1-3)Gal(b1-4)GlcNAc(b1-2)Man(a1-3)]Man(b1-4)GlcNAc(b1-4)[Fuc(a1-6)]GlcNAc
# Procedure, shortened: as §1
# [26] = biological target: Gal(b1-4)GlcNAc(b1-3)Gal(b1-4)GlcNAc(b1-3)Gal(b1-4)GlcNAc(b1-3)Gal(b1-4)GlcNAc(b1-3)Gal(b1-4)GlcNAc(b1-2)[Gal(b1-4)GlcNAc(b1-3)Gal(b1-4)GlcNAc(b1-3)Gal(b1-4)GlcNAc(b1-3)Gal(b1-4)GlcNAc(b1-3)Gal(b1-4)GlcNAc(b1-6)]Man(a1-6)[Gal(b1-4)GlcNAc(b1-3)Gal(b1-4)GlcNAc(b1-3)Gal(b1-4)GlcNAc(b1-3)Gal(b1-4)GlcNAc(b1-3)Gal(b1-4)GlcNAc(b1-2)Man(a1-3)]Man(b1-4)GlcNAc(b1-4)[Fuc(a1-6)]GlcNAc
# Procedure, shortened: as §1
binder,measurement,setting,value
B1,glycan array binding signal (z-score),Fuc(a1-2)Gal,-0.354
same,glycan array binding signal (z-score),[1],3.64
same,glycan array binding signal (z-score),[2],-0.292
same,glycan array binding signal (z-score),[3],-0.12
same,glycan array binding signal (z-score),[4],-0.332
same,glycan array binding signal (z-score),Fuc(a1-2)Gal6S(b1-4)Glc,-0.377
same,glycan array binding signal (z-score),[5],-0.4
same,glycan array binding signal (z-score),[6],-0.374
same,glycan array binding signal (z-score),[7],-0.352
same,glycan array binding signal (z-score),[8],-0.4
same,glycan array binding signal (z-score),[9],-0.344
same,glycan array binding signal (z-score),[10],-0.291
same,glycan array binding signal (z-score),[11],-0.299
same,glycan array binding signal (z-score),Gal(a1-4)Gal(b1-4)Glc,-0.292
same,glycan array binding signal (z-score),Gal(b1-3)GlcNAc,-0.208
same,glycan array binding signal (z-score),[12],0.154
same,glycan array binding signal (z-score),[13],3.77
same,glycan array binding signal (z-score),[14],6.74
same,glycan array binding signal (z-score),[15],0.723
same,glycan array binding signal (z-score),[16],-0.434
same,glycan array binding signal (z-score),[17],5.28
same,glycan array binding signal (z-score),[18],4.72
same,glycan array binding signal (z-score),[19],-0.357
same,glycan array binding signal (z-score),[20],-0.305
same,glycan array binding signal (z-score),[21],-0.296
same,glycan array binding signal (z-score),[22],4.81
same,glycan array binding signal (z-score),[23],4.57
same,glycan array binding signal (z-score),[24],5.27
same,glycan array binding signal (z-score),[25],8.45
same,glycan array binding signal (z-score),[26],5.39
